Data reported in PubChem BioAssay AID624260 (Broad Institute, 2012).
Screen size: about 44,000 compounds; about 30 (0.07%) were called active. Roughly 1% stayed inconclusive and do not appear here. The sample holds actives, similar compounds and a random draw of the others, so the mix is not that of the screen. Cut-off read from the data, not from the text of the source: active = inhibition above about 54% (passing the limit was not always enough); inconclusive = no clear call, values can overlap the other calls.

These molecules were tested against Histone-lysine N-methyltransferase NSD2 (Homo sapiens) (UniProt O96028) (assay: NSD2 histone methyltransferase activity blockers – biochemical, plate reader, single point, primary screen (AID 624260;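 note: inhibitors reduce the monomethyl H3K36 fluorescence signal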)). Settings: NSD2-SET H3K36me1 DELFIA fluorescence, at 12.5 µM, hits give high values.
Sequence of Histone-lysine N-methyltransferase NSD2 (Homo sapiens) (O96028 whole entry, looked up): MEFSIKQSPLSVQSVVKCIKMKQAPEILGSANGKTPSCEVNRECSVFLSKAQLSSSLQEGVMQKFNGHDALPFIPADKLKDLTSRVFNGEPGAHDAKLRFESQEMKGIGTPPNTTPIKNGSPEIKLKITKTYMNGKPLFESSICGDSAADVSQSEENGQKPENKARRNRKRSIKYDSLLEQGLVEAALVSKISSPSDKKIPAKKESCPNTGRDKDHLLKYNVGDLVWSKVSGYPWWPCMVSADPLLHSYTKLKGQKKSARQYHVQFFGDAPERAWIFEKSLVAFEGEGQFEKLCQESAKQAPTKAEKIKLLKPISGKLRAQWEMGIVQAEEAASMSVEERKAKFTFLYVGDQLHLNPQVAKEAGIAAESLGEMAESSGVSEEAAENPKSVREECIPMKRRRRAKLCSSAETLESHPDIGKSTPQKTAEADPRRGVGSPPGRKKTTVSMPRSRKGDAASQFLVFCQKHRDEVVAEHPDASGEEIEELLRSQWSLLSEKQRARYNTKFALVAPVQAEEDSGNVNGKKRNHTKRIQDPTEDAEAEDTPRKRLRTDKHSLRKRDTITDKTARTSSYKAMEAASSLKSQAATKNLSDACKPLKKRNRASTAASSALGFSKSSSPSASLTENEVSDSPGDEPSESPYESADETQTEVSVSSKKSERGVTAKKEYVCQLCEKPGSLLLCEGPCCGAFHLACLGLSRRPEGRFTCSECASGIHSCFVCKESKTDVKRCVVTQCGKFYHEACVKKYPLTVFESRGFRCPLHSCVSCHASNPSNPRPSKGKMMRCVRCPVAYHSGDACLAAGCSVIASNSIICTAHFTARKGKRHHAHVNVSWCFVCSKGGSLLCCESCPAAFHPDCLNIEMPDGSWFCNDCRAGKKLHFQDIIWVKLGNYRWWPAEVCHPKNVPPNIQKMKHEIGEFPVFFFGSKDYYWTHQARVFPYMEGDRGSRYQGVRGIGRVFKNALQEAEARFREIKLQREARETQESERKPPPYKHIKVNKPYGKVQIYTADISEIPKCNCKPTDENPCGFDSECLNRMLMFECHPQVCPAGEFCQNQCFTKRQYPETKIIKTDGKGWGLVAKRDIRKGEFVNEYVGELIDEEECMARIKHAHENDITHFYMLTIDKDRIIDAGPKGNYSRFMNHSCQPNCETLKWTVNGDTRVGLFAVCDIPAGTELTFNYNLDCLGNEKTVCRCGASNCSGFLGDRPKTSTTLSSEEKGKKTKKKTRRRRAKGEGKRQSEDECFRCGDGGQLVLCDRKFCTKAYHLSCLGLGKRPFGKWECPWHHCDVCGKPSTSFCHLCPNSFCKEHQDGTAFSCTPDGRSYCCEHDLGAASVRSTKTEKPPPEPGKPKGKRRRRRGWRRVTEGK

inhibition, inactive:
C[C@@H]1CN([C@H](C)CO)S(=O)(=O)c2ccc(C#CC(C)(C)O)cc2O[C@@H]1CN(C)Cc1ccccc1 -5.05%
Cc1ccccc1S(=O)(=O)N(C)C[C@@H]1OCc2ccccc2-c2c(n(C)c3ccccc23)C(=O)N([C@H](C)CO)C[C@H]1C -9.38%
C[C@@H]1CN([C@H](C)CO)S(=O)(=O)c2ccc(C#CCN(C)C)cc2O[C@H]1CN(C)C(=O)CC1CC1 2.71%
O=C(C[C@@H]1C[C@@H]2c3cc(NC(=O)C4CCOCC4)ccc3O[C@@H]2[C@@H](CO)O1)NC1CCCCC1 0.0335%
Cc1ccccc1-c1ccc2c(c1)O[C@@H](CN(C)Cc1ccc(C(=O)O)cc1)[C@H](C)CN([C@H](C)CO)S2(=O)=O -1.98%
CC(=O)N(C)C[C@H]1Oc2cc(C#CCN(C)C)ccc2S(=O)(=O)N([C@H](C)CO)C[C@H]1C -0.922%
Cc1noc(C)c1NC(=O)N(C)C[C@@H]1Oc2ccc(NC(=O)Nc3cccc4ccccc34)cc2CC(=O)N([C@@H](C)CO)C[C@H]1C -4.68%
C/C=C/c1ccc2c(c1)O[C@@H](CN(C)C(=O)c1ccncc1)[C@@H](C)CN([C@H](C)CO)S2(=O)=O 0.685%
C[C@@H]1CN([C@@H](C)CO)C(=O)c2cc(-c3cccc(F)c3)cnc2O[C@@H]1CN(C)Cc1ccccc1 -9.63%
CC(C)CC#Cc1cnc2c(c1)C(=O)N([C@@H](C)CO)C[C@H](C)[C@@H](CN(C)S(=O)(=O)c1cn(C)cn1)O2 2.14%
C[C@H](CO)N1C[C@H](C)[C@@H](CN(C)C(=O)Nc2ccc3c(c2)OCO3)Oc2ccc(NS(=O)(=O)c3ccc(Cl)cc3)cc2CC1=O 1.14%
C/C=C/c1ccc2c(c1)O[C@H](CN(C)C(C)=O)[C@H](C)CN([C@H](C)CO)S2(=O)=O 8.37%
COC(=O)C[C@H]1C=C[C@H](NC(=O)Nc2ccc(C(F)(F)F)cc2)[C@@H](CO)O1 -4.85%
C[C@@H]1CCCCO[C@H](CN(C)Cc2ccc(Cl)c(Cl)c2)[C@@H](C)CN([C@@H](C)CO)C(=O)c2cc(NC(=O)Nc3ccccc3)ccc2O1 -6.5%
COC(=O)C[C@@H]1C[C@H]2c3cc(NC(=O)CN(C)C)ccc3O[C@H]2[C@H](CO)O1 6.16%
O=C(C[C@H]1C[C@H]2c3cc(NC(=O)CC4CC4)ccc3O[C@H]2[C@H](CO)O1)NCc1ccccn1 -2.07%
Cc1noc(C)c1NC(=O)Nc1ccc2c(c1)C(=O)N([C@@H](C)CO)C[C@H](C)[C@@H](CN(C)Cc1ccncc1)OCCCC[C@@H](C)O2 -3.95%
C[C@@H]1CCCCO[C@@H](CN(C)C(=O)Cc2ccccc2)[C@H](C)CN([C@@H](C)CO)C(=O)c2cc(NC(=O)Nc3ccc4c(c3)OCO4)ccc2O1 -3.09%
COc1ccccc1NC(=O)N[C@H]1CC[C@@H](CC(=O)NCc2ccc(Cl)c(Cl)c2)O[C@H]1CO -9.36%
C[C@@H]1CN([C@@H](C)CO)S(=O)(=O)c2ccc(C#Cc3cccnc3)cc2O[C@@H]1CN(C)C(=O)CN(C)C 0.378%
C[C@H]1CN([C@@H](C)CO)C(=O)c2cc(-c3ccncc3)cnc2O[C@@H]1CN(C)C(=O)c1cccc(F)c1 -0.363%
Cc1ccc(-c2ccc3c(c2)O[C@H](CN(C)C(=O)Nc2ccc(C(F)(F)F)cc2)[C@@H](C)CN([C@H](C)CO)S3(=O)=O)cc1 -7.32%
Cc1noc(C)c1S(=O)(=O)Nc1ccc2c(c1)CC(=O)N([C@@H](C)CO)C[C@@H](C)[C@H](CN(C)S(=O)(=O)c1cccs1)O2 -2.26%
C[C@@H]1CN([C@H](C)CO)C(=O)c2cc(-c3ccc(F)cc3)cnc2O[C@@H]1CN(C)C(=O)C1CCC1 8.32%
C[C@@H]1CN([C@H](C)CO)S(=O)(=O)c2ccc(/C=C/c3ccccc3)cc2O[C@@H]1CN(C)Cc1ccccc1 9.82%
CCC(=O)N(C)C[C@@H]1Oc2cc(C#CCOC)ccc2S(=O)(=O)N([C@@H](C)CO)C[C@@H]1C 4.65%
CCC(=O)N(C)C[C@H]1Oc2cc(C#CCOC)ccc2S(=O)(=O)N([C@H](C)CO)C[C@H]1C -1.1%
C[C@H]1CN([C@@H](C)CO)C(=O)Cc2cc(NC(=O)Nc3cccc4ccccc34)ccc2O[C@@H]1CN(C)C 1.05%
O=C(C[C@H]1C[C@H]2c3cc(NC(=O)Nc4ccc(F)cc4)ccc3O[C@H]2[C@@H](CO)O1)NCC1CC1 2.39%
C[C@@H]1CN([C@H](C)CO)C(=O)c2cc(NC(=O)C3CCCCC3)ccc2O[C@@H](C)CCCCO[C@H]1CN(C)S(C)(=O)=O -14.3%
CCCNC(=O)C[C@H]1C[C@@H]2c3cc(NC(=O)COC)ccc3O[C@@H]2[C@@H](CO)O1 3.25%
C[C@@H]1CN([C@H](C)CO)C(=O)c2cc(C3=CCCCC3)cnc2O[C@@H]1CN(C)C(=O)c1ccc2c(c1)OCO2 -0.482%
C[C@H](CO)N1C[C@H](C)[C@@H](CN(C)Cc2ccc(C(F)(F)F)cc2)Oc2ccc(NC(=O)Cn3cnnn3)cc2CC1=O -8%
COc1ccc(NC(=O)N(C)C[C@H]2OCc3ccccc3-c3ccccc3C(=O)N([C@H](C)CO)C[C@@H]2C)cc1 -1.37%
C[C@@H]1CN([C@@H](C)CO)S(=O)(=O)c2ccc(C#C[C@@H](C)O)cc2O[C@@H]1CN(C)CC1CC1 4.62%
C[C@@H]1CN([C@@H](C)CO)C(=O)c2cc(C3=CCCC3)cnc2O[C@@H]1CN(C)C(=O)Cc1ccncc1 -7.1%
C[C@H]1CN([C@@H](C)CO)C(=O)c2cccc(NC(=O)Nc3ccc(C(F)(F)F)cc3)c2O[C@H]1CN(C)CC1CCCCC1 1.34%
C[C@H](CO)N1C[C@H](C)[C@H](CN(C)Cc2ccncc2)Oc2cc(-c3cncnc3)ccc2S1(=O)=O -4.69%
